The values below come from PubChem BioAssay (NCATS).

For experiment [1], the target named is Calcium and integrin-binding protein 1 (Homo sapiens) (UniProt Q99828). Kind of experiment: Primary qHTS for Identification of Calcium Integrin Binding Protein 1 (CIB1) Competitor (AID 1508620). Further: potency means the concentration at half of the fitted maximal effect. The procedure, abridged:
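Fluorescence polarization competition: CIB1-GST (1 uM final) preincubated with compound 15 min at room temperature, then FITC-labeled alphaIIb peptide (100 nM final) added for another 15 min. Polarization read at Ex 480/Em 540.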

Experiment [2] deals with Cytochrome P450 2D6 (Homo sapiens) (UniProt P10635). Nature of the experiment: Cytochrome P450 family 2 subfamily D member 6 (CYP2D6) small molecule antagonists: luciferase biochemical (cell-free) qHTS assay (AID 1645840; active means well fitted curve in the direction sought with a large enough effect in the repeat runs; an effect the other way counts as inactive or inconclusive; further: nearly all actives have a fitted effect of over 55% in size; further: potency means the concentration at half of the fitted maximal effect). The method in brief: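 P450-Glo luminescent screen: recombinant CYP2D6 enzyme–proluciferin substrate mix preincubated with compound 10 min at room temperature, then NADPH regeneration added for 1 h at room temperature. Detection reagent added for 20 min; luciferin light read as relative luminescence units.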

Experiment [3] can be described thus: Primary qHTS for inhibitors of nuclear receptor binding SET domain protein 2 (NSD2) in an isogenic RCH-ACV NSD2 p.E1099K mutant (9B) (AID 1645876). Further: nearly all actives have a fitted effect of over 70% in size. Further: potency means the concentration at half of the fitted maximal effect.
A short description of experiment [4]: Primary qHTS for inhibitors of nuclear receptor binding SET domain protein 2 (NSD2) in an RCH-ACV wild type WT cells (2C) (AID 1645877). Further: nearly all actives have a fitted effect of over 70% in size. Further: potency means the concentration at half of the fitted maximal effect.
Experiment [5] addresses Cytochrome P450 3A4 (Homo sapiens) (UniProt P08684). Kind of experiment: Cytochrome P450 family 3 subfamily A member 4 (CYP3A4) small molecule antagonists: luciferase qHTS assay (AID 1645841; active means well fitted curve in the direction sought with a large enough effect in the repeat runs; an effect the other way counts as inactive or inconclusive; further: nearly all actives have a fitted effect of over 45% in size). The procedure, abridged:
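P450-Glo CYP3A4 enzyme with proluciferin substrate was preincubated with DMSO-dissolved compounds for 10 min at room temperature. NADPH regeneration solution started a 1 h reaction. Detection reagent stopped it, and luminescence was read after 20 min.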

The target of experiment [6] is Cytochrome P450 2C9 (Homo sapiens) (UniProt P11712). Kind of experiment: Cytochrome P450 family 2 subfamily C member 9 (CYP2C9) small molecule antagonists: luciferase biochemical (cell-free) qHTS assay (AID 1645842; active means well fitted curve in the direction sought with a large enough effect in the repeat runs; an effect the other way counts as inactive or inconclusive; further: nearly all actives have a fitted effect of over 55% in size; further: potency means the concentration at half of the fitted maximal effect). The procedure, abridged: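 Luminescence, after 20 min with luciferin detection reagent, reflected CYP2C9 turnover during a 1 h NADPH-driven reaction at 37C. Enzyme-substrate mix contained 0.4% bovine serum albumin and was preincubated with compound 10 min at room temperature.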

SMILES strings stand for the structures. Values joined by “and” are separate entries in the source; they are usually repeats but may differ in a detail not shown here. Identical values can stand only once. Results filed as inconclusive are left out. Active and inactive are the calls of the source. Unless noted, the call rests on the fitted dose curve; in most records, active means well fitted curve in the direction sought with a large enough effect; inconclusive means small, poorly fitted or top-dose-only effect, or another doubt; inactive means no such curve, though single readings can be large; an effect the other way counts as inactive or inconclusive.

Calcium and integrin-binding protein 1 (Homo sapiens), sequence (Q99828 whole entry, looked up): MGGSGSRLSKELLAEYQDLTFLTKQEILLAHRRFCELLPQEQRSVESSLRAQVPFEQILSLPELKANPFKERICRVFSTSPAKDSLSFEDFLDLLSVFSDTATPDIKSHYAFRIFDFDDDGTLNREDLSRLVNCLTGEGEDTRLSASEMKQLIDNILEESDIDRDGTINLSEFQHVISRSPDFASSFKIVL
Cytochrome P450 2C9 (Homo sapiens), sequence (P11712 whole entry, looked up): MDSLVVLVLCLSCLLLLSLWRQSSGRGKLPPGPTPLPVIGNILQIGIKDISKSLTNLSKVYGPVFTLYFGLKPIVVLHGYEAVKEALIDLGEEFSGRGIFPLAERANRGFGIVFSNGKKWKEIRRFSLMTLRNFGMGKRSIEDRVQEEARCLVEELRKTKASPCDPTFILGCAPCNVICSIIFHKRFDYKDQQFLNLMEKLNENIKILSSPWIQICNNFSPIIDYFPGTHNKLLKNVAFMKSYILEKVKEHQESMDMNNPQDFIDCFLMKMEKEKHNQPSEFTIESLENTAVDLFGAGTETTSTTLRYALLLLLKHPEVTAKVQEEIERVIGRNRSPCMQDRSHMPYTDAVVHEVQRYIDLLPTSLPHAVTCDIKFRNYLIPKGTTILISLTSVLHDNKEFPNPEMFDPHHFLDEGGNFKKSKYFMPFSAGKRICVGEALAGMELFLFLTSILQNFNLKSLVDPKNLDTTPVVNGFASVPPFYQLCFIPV
Cytochrome P450 2D6 (Homo sapiens), sequence (P10635 whole entry, looked up): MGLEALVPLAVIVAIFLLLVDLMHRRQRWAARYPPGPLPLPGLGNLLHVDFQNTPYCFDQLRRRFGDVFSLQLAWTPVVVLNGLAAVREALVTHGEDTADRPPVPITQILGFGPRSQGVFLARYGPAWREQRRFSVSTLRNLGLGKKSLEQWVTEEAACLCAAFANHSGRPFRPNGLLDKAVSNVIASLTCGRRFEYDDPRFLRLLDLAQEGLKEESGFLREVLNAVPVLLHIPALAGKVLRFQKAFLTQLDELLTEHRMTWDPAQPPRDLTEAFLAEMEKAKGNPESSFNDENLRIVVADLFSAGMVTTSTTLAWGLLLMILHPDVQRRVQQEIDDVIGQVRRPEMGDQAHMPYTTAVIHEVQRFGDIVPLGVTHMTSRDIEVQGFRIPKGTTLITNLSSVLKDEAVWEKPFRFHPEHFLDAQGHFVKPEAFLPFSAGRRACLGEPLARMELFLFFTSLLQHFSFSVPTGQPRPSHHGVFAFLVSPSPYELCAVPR
Cytochrome P450 3A4 (Homo sapiens), sequence (P08684 whole entry, looked up): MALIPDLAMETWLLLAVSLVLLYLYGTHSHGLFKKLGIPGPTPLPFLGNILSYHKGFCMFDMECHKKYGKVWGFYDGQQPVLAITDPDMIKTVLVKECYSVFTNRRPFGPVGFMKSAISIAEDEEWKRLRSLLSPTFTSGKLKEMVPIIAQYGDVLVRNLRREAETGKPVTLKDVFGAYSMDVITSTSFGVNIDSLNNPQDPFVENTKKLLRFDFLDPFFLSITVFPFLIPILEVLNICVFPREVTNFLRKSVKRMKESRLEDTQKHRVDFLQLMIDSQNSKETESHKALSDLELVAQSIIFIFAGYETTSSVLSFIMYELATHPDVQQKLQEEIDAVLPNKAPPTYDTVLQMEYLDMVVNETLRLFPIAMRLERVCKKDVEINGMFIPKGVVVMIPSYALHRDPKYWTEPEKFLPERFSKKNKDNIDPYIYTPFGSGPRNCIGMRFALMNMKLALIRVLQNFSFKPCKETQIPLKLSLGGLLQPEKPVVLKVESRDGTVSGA

`CCC(CC)Nc1nc(C)c(-c2ccc(OC(F)(F)F)cc2OC)nc1OC`: the Potency result in experiment [1], in experiment [2], in experiment [3] and in experiment [4] was “inactive” each time.
Turning to `CC(=O)NC[C@H]1CN(c2ccc(N3CCSCC3)c(F)c2)C(=O)O1`, the Potency entry in experiment [1], in experiment [2], in experiment [3] and in experiment [4] was “inactive” in each case.
`CC(C)S(=O)(=O)Nc1ccc(F)c(C(=O)c2c[nH]c3ncc(-c4cccnc4)cc23)c1F`: the Potency entry in experiment [1] was “inactive”. Also, the values for the Potency in experiment [2], in experiment [3] and in experiment [4] were 5.35 µM (active), 4.09 µM (active) and 4.59 µM (active), respectively.
For `COc1ccccc1S(=O)(=O)Nc1ccc2c(c1)CN(C)C(=O)N2`, in that order: “inactive”, “inactive”, 1.83 µM (active) and 1.63 µM (active).
For the compound `N[C@@H]1c2cccnc2[C@H](OC(=O)N2CCC(n3c(=O)[nH]c4ncccc43)CC2)CC[C@H]1c1cccc(F)c1F`, the Potency entry in experiment [1], in experiment [3] and in experiment [4] was “inactive” throughout. Further, the Potency in experiment [2] is 6.74 µM (active).
For the compound `CCN1CCC[C@@H]1CNC(=O)c1ccc2c(c1)NC(=O)c1cccc(C)c1S2`, the Potency entry in experiment [1], in experiment [5] and in experiment [6] was “inactive” each time.
Regarding `COc1ccncc1C(=O)NC(=O)Nc1ccc(-c2ccccc2)c(C(F)(F)F)c1`, the Potency entry in experiment [1], in experiment [3] and in experiment [4] was “inactive” throughout. Besides, in experiment [2], the Potency is 19 µM (active).
With `CC[N+]1(C/C2=C/CCCCCC2)CCC(NC(=O)C2c3cc(Cl)ccc3Oc3ccc(Cl)cc32)CC1` (centres undefined), the Potency result in experiment [1] was “inactive”. Also, the Potency in experiment [2] is 0.425 µM (active); in experiment [3], 23 µM (active); in experiment [4], 18.3 µM (active).
In the case of `CC(NC(=O)Cc1cc(F)cc(F)c1)C(=O)NC1C(=O)N(C)c2ccccc2-c2ccccc21` (centres undefined), the Potency result in experiment [1] and in experiment [2] was “inactive” in each case. For the same compound, the Potency is 2.58 µM (active) in experiment [3] and 3.25 µM (active) in experiment [4].
Take `c1cc(NC2CCNCC2)nc(-c2cnc3ccccn23)c1`: the Potency entry in experiment [1] is “inactive”. Besides, the Potency was 15.1 µM (active) in experiment [2], 1.15 µM (active) in experiment [3] and 1.45 µM (active) in experiment [4].
Consider `Cn1cc(-c2cnn3c(N)c(Br)c([C@@H]4CCCNC4)nc23)cn1`, for which, in experiment [1], the Potency result is “inactive”. The Potency in experiment [2] is 10.7 µM (active); in experiment [3] it was 1.15 µM (active) and 3.72 µM (active); in experiment [4], 1.15 µM (active) and 4.17 µM (active).
With `CC(C)Oc1ccc(-c2cnc3c(-c4ccnc5ccccc45)cnn3c2)cc1`, the Potency entry in experiment [1], in experiment [2], in experiment [3] and in experiment [4] was “inactive” throughout.
Take `O=C(Nc1cccnn1)N1CCN(c2nccc(-c3ccc(F)c(F)c3)n2)CC1`: the Potency result in experiment [1], in experiment [2], in experiment [3] and in experiment [4] was “inactive” in each case.
As for `NC(=O)c1cnc(N[C@@H]2CCCC[C@H]2N)nc1Nc1cccc(-n2nccn2)c1`, the Potency entry in experiment [1] was “inactive”. The results for the Potency in experiment [2], in experiment [3] and in experiment [4] were 19 µM (active), 0.649 µM (active) and 0.459 µM (active), respectively.
For `CCn1c2ccccc2c2cc(Nc3ccnc(NCCCN4CCOCC4)n3)ccc21` the same measures were “inactive”, “inactive”, 2.9 µM (active) and 8.17 µM (active).
For `N#Cc1ccc(O[C@@H]2c3ccccc3C[C@H]2N2CCC[C@@H](N)C2)c(Cl)c1`, in that order: “inactive”, 0.169 µM (active), 20.5 µM (active) and 18.3 µM (active).
For `Cc1c(C2=CCN(C(=O)N(C)C(C)C)CC2)nnn1-c1cccnc1F`, in that order: “inactive”, “inactive”, “inactive” and “inactive”.
Regarding `c1ccc(-c2ccc(CNc3nc(-c4ccccn4)nnc3-c3ccccc3)cc2)cc1`, the Potency result in experiment [1] was “inactive”. The Potency was 2.68 µM (active) in experiment [2], 2.95 µM (active) in experiment [3] and 2.95 µM (active) in experiment [4].
In the case of `Cc1noc(-c2ccc(-c3ccc(CC(=O)O)cc3)cc2)c1NC(=O)O[C@H](C)c1ccccc1Cl`, the Potency result in experiment [1] was “inactive”. Besides, the Potency in experiment [6] was 3.01 µM (active).
In the case of `Cc1nc2ccc(-n3ncc(C(=O)c4cc5ccccc5[nH]4)c3N)cc2[nH]1`, the Potency result in experiment [1] was “inactive”. The Potency is 23.9 µM (active) in experiment [2]; 3.25 µM (active) and 2.63 µM (active) in experiment [3]; 7.28 µM (active) and 4.17 µM (active) in experiment [4].
With `CN1CCN(C(=O)CN[C@@H]2C[C@H]2c2ccc(OCc3ccccc3)cc2)CC1`, in experiment [1], the Potency entry was “inactive”. Besides, the results for the Potency in experiment [2] and in experiment [4] were 10.7 µM (active) and 20.5 µM (active), respectively.
In the case of `CC(C)C[C@@H](C(=O)N[C@@H](Cc1ccc(OCc2ccccc2)cc1)C(=O)NC(C)(C)C)N(C)Cc1ccc(C(C)(C)C)cc1`, the Potency entry in experiment [1], in experiment [2], in experiment [3] and in experiment [4] was “inactive” throughout.
For `COc1ccc2nc3n[nH]c(C)c3c(NCCOCCO)c2c1`, the figures for the Potency in experiment [1], in experiment [2] and in experiment [4] were 50.1 µM (active), 9.52 µM (active) and 3.25 µM (active), respectively.
For the compound `Cc1nc2c(C(F)(F)F)cccc2nc1-c1ccc(-c2cccc(S(C)(=O)=O)c2)cc1`, the Potency entry in experiment [1], in experiment [2], in experiment [3] and in experiment [4] was “inactive” in each case.
Take `O=C(NCc1ccccc1)c1ccc2c(=O)n(-c3cccc(C(F)(F)F)c3)c(=S)[nH]c2c1`: the Potency entry in experiment [1], in experiment [5] and in experiment [3] was “inactive” throughout. In addition, the Potency in experiment [6] is 10.7 µM (active).
Regarding `Cc1nc(NC(=O)N2CCC[C@H]2C(N)=O)sc1-c1ccnc(C(C)(C)C(F)(F)F)c1`, the Potency result in experiment [1] and in experiment [2] was “inactive” in each case. Also, the Potency in experiment [3] is 1.63 µM (active) and 2.63 µM (active); in experiment [4], 1.63 µM (active) and 2.95 µM (active).
